Experimental data published in PubChem BioAssay (NCI).
The panel holds about 83,000 compounds, 20% with a hit somewhere; the sample as a whole holds those more often.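 Negative percent growth values reflect cell death: -40 means 40% of the cells present at the start died, and -100 means all died.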 A number with no mark means an inactive call. Activity calls are given as the source filed them. The calls were made as follows: active = growth percent below 10; inactive = the rest.

How the values were obtained:
Test in all cases: NCI-60 one-dose screen, 48 h (100 = growth as untreated, 0 = no growth, -100 = all killed)
Details in all cases: 10 µM unless noted
MOLT-4 leukemia = system: MOLT-4 leukemia
SR leukemia = system: SR leukemia
RPMI-8226 leukemia = system: RPMI-8226 leukemia
OVCAR-8 ovarian = system: OVCAR-8 ovarian
OVCAR-5 ovarian = system: OVCAR-5 ovarian
OVCAR-4 ovarian = system: OVCAR-4 ovarian
SK-OV-3 ovarian = system: SK-OV-3 ovarian
IGROV1 ovarian = system: IGROV1 ovarian
OVCAR-3 ovarian = system: OVCAR-3 ovarian
NCI/ADR-RES ovarian = system: NCI/ADR-RES ovarian
T-47D breast = system: T-47D breast
BT-549 breast = system: BT-549 breast
MDA-MB-435 melanoma = system: MDA-MB-435 melanoma
SW-620 colon = system: SW-620 colon
MCF7 breast = system: MCF7 breast
HCT-116 colon = system: HCT-116 colon
HCC-2998 colon = system: HCC-2998 colon
KM12 colon = system: KM12 colon
HS 578T breast = system: HS 578T breast

| SMILES | growth (MOLT-4 leukemia) | growth (SR leukemia) | growth (RPMI-8226 leukemia) | growth (OVCAR-8 ovarian) | growth (OVCAR-5 ovarian) | growth (OVCAR-4 ovarian) | growth (SK-OV-3 ovarian) | growth (IGROV1 ovarian) | growth (OVCAR-3 ovarian) | growth (NCI/ADR-RES ovarian) | growth (T-47D breast) | growth (BT-549 breast) | growth (MDA-MB-435 melanoma) | growth (SW-620 colon) | growth (MCF7 breast) | growth (HCT-116 colon) | growth (HCC-2998 colon) | growth (KM12 colon) | growth (HS 578T breast) |
| --- | --- | --- | --- | --- | --- | --- | --- | --- | --- | --- | --- | --- | --- | --- | --- | --- | --- | --- | --- |
| O=[N+]([O-])CC(O)C(Cl)(Cl)Cl (stereo unspecified) | 107% | 98.5% | 71.7% | 116% | 93.6% | 94.2% | 100% | 102% | 116% | 104% | 89.6% | 58% | 103% | 95.8% | 95.5% | 102% | 106% | 107% |  |
| CC(C)=CCC/C(C)=C/C=N\N=C(/N)N[N+](=O)[O-] | 90.9% | 83.6% | 93.6% | 104% | 103% | 93.4% | 98.9% | 99.5% | 101% | 102% |  |  | 94% | 106% | 81.1% | 91.1% | 108% | 95.7% | 99.8% |
| COC(=O)CCc1c[nH]c2ccc(N(CCCl)CCCl)cc12 | 23.1% | 12.7% | 86.3% | 56.1% | 80.3% | 79.7% | 66.4% | 65.6% | 80.3% | 52.7% | 60.2% | 57.4% | 74.1% | 47.5% | 30.9% | 53.1% | 84% | 86.6% |  |
| ClCCN(CCCl)Cc1ccc(Nc2ccnc3cc(Cl)ccc23)cc1 | -33.5% (active) | -15.9% (active) | 0.54% (active) | 37.9% | 74.1% | 48.2% | 53.5% | 55.4% | 39.7% | 71.3% | 36.2% | 65.2% | 39.6% | 34.3% | 18% | 36.5% | 71% | 62.9% |  |
| OCCCCCNC1CCCCC1 | 83.9% | 89.7% | 102% | 103% | 86.3% | 103% | 102% | 103% | 125% | 103% | 95.4% | 105% | 104% | 107% | 103% | 94.7% | 104% | 111% |  |
| COC(=O)C1OC(Oc2ccc(N(CCCl)CCCl)cc2)C(OC(C)=O)C(OC(C)=O)C1OC(C)=O (stereo unspecified) | 37.3% | 4.19% (active) | 96.6% | 84.8% | 90.4% | 87.7% | 96.7% |  | 94.2% | 92.9% | 77.4% | 95.3% | 93.2% | 75.4% | 57.8% | 88.6% | 96% |  | 102% |
| O=[N+]([O-])c1ccc(OP(=O)(CCl)N(CCCl)CCCl)cc1 (stereo unspecified) | 89.7% | 87.9% | 104% | 100% | 99.6% | 104% | 106% | 104% | 118% | 101% | 93.8% | 93.6% | 104% | 102% | 92.5% | 97.9% |  | 101% |  |
| C#Cc1ccc2c(c1)C(c1ccccc1)=NCC(=O)N2C | 39.5% | 38.3% | 64.5% | 63.3% | 85.5% | 90.9% | 31.6% |  | 9.19% (active) | 17.1% | 51.6% | 45.2% | 11.4% | 30.6% | 18.4% | 18.9% | 70.5% | 28.8% | 56.4% |
| COc1ccc(Nc2ccc([N+](=O)[O-])cc2[N+](=O)[O-])cc1CN(CCCl)CCCl | 0.406% (active) | 7.8% (active) | 0.0676% (active) | 30.6% | 50.2% | 52.8% | 48.3% | 32.7% | 20% | 26.9% |  |  | 55.2% | 20.3% | 19.3% | 20.8% |  | 53.1% | 66.7% |
| O=[N+]([O-])c1c(Br)sc(Br)c1[N+](=O)[O-] | -3.6% (active) | -5.81% (active) | 16.7% | 5.21% (active) | 76.3% | 30.9% | 98.7% | 3.28% (active) | -62.4% (active) | -23.6% (active) | -6.93% (active) |  | 17.5% | -77% (active) | 23.3% | -85.2% (active) | 68% | 64.1% |  |
| CN(C)C(=O)Oc1ccccc1 | 110% | 109% | 104% | 102% | 82.4% | 101% | 103% | 108% | 120% | 98.2% | 105% | 118% | 112% | 93.8% | 104% | 104% | 102% | 110% |  |
| [Cl][Hg][n]1c(-c2ccco2)nc2ccccc21 | 88.3% | 64.2% | 92.7% | 106% | 117% | 100% | 119% | 90.5% |  | 98.6% | 94.6% | 99.2% | 95.7% | 80.9% | 74.9% | 99.7% | 116% | 97.8% | 93.9% |
| C#Cc1ccc2c(c1)C(c1ccccc1F)=NCC(=O)N2C | 42.8% | 37.8% | 71.9% | 63.9% | 85.5% | 84.9% | 34% |  | 12.1% | 16.6% | 40.9% | 47.2% | 10.2% | 30.3% | 19.7% | 17.3% | 65.2% | 27.8% | 64.1% |
| CCOC(=S)S[C@H]1C[C@@H]2[C@H](CC[C@]3(C)C(=O)CC[C@@H]23)[C@@]2(C)CCC(=O)C=C12 | 110% | 106% |  | 100% | 102% | 106% | 108% | 112% | 115% | 102% | 108% | 105% | 101% | 105% | 90.6% | 104% | 106% | 101% | 108% |
| O=C(N/N=C/c1ccc(N(CCCl)CCCl)cc1)c1cccc2ccccc12 | 51.4% | 24.2% | 73.9% |  | 93% | 88.5% | 69.1% | 79.2% | 61.8% | 72.9% | 73.3% | 67.4% | 13.8% | 54.1% | 35.4% | 48.1% | 87.7% | 67.4% | 69.4% |
| Oc1c(CCl)cc(Cl)cc1CCl | 98.4% | 101% | 106% | 112% | 102% |  | 107% | 115% | 115% | 102% | 102% |  | 102% | 115% | 105% | 115% | 96.5% | 105% | 104% |
| COc1cc2c(cc1OCCCCn1c(-c3cccs3)nc3ccccc31)N=C[C@@H]1CCCN1C2=O | 20.8% | 32% | -46.8% (active) | -0.203% (active) | 0.96% (active) | -21.3% (active) | 24.9% |  | -10.9% (active) | 36.5% | 5.95% (active) |  | -78.8% (active) | 2.49% (active) | -15.2% (active) | 8.65% (active) | 0.698% (active) | 0.0109% (active) | -5.13% (active) |
| COc1cc(NC(C)CCCNC2CN3CCC2CC3)c2ncccc2c1 (stereo unspecified) | 74.2% | 84.9% | 72.9% | 75.9% | 92.8% |  | 93.4% | 69.1% | 11% | 96.9% | 69.9% | 86% | 94.3% | 72.6% | 0.157% (active) | 66.4% | 75.4% | 85.5% | 65.2% |
